What all share (test): DAPPL (digital affinity profiling via proximity ligation, sequencing); 10 mM Tris-HCl pH 7.5, 50 mM NaCl, 1 mM DTT, 4% glycerol, room temperature, 30 min; GST-TFs on glutathione beads, 16-mer random dsDNA library, 0.1% formaldehyde crosslink after washing; high values mean tight binding
Conditions in all cases: protein: recombinant; tags: N-terminal GST; dsDNA, one strand shown

In assay [1] the target is T1, ELK1 (Homo sapiens, UniProt P19419 1-428).
T1 sequence: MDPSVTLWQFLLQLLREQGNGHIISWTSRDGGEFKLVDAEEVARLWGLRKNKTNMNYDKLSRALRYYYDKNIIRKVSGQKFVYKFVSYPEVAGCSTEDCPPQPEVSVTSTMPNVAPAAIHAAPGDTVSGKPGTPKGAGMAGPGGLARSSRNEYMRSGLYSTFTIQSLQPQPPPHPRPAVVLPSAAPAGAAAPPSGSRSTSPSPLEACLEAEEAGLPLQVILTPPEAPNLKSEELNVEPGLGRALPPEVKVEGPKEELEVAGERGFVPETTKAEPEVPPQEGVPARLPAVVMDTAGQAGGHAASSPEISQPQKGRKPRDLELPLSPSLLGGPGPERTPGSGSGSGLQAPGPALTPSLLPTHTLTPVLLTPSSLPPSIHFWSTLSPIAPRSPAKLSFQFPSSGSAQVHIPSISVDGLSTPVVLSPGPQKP
The procedure, abridged: (§1)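 GST fusions of human transcription factors were expressed in yeast and captured with glutathione beads. Once given DNA barcodes and pooled alongside a tag-only sample, they were incubated for 30 min at room temperature with 200 nmole of a random double-stranded 16-mer DNA library in Tris/NaCl/DTT/glycerol buffer, then washed, crosslinked (0.1% formaldehyde), proximity-ligated, PCR-amplified and sequenced on an Illumina NextSeq500. The binding signal of each hexamer is its read frequency for a factor divided by its frequency for the tag-only sample.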

For assay [2], the target named is T2, GABPA (Homo sapiens, UniProt Q06546 1-454).
T2 sequence: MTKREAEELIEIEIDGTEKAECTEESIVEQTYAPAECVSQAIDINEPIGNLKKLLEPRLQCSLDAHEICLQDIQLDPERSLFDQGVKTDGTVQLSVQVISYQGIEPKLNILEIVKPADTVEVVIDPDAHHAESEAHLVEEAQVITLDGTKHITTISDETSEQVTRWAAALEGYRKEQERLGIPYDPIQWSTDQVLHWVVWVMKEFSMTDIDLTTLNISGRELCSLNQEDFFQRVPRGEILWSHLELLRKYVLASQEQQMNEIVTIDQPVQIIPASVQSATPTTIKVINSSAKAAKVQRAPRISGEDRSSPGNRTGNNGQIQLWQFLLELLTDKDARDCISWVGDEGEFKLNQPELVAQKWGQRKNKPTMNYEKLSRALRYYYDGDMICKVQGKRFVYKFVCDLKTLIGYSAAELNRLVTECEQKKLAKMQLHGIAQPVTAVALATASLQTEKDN
The essentials: as §1

Assay [3] deals with T3, ERG (Homo sapiens, UniProt P11308 1-479).
T3 sequence: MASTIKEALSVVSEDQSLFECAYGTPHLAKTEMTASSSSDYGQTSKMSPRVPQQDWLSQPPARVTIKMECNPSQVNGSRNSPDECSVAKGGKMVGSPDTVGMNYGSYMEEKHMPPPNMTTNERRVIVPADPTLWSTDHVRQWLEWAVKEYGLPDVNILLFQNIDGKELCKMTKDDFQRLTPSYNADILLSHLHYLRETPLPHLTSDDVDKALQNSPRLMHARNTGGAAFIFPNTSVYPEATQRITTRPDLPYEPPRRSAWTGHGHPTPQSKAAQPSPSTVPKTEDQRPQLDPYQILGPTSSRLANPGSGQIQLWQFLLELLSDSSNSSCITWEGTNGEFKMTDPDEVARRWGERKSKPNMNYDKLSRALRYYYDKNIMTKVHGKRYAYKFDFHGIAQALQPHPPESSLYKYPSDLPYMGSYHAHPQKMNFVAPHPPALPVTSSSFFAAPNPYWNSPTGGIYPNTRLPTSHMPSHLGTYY
The essentials: as §1

Assay [4] deals with ELF1 (Homo sapiens, UniProt P32519 1-619). The procedure, abridged: as §1
In assay [5] the target is T4, EHF (Homo sapiens, UniProt Q9NZC4 1-300).
T4 sequence: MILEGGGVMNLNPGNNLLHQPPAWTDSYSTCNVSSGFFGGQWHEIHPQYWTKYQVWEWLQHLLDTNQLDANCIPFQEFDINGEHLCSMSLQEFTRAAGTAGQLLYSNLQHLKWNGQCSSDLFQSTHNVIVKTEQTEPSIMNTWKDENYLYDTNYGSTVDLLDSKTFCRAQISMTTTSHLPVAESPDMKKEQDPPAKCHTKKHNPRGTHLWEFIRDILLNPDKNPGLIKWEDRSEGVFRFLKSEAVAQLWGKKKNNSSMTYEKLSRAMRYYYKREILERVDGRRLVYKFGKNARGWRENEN
The essentials: as §1

Assay [6] addresses SPIB (Homo sapiens, UniProt Q01892 1-262). The essentials:
as §1

Assay [7] has as its target ETV5 (Homo sapiens, UniProt P41161 1-510). The procedure, abridged:
as §1

Assay [8] deals with T5, ELK4 (Homo sapiens, UniProt P28324-2 1-405).
T5 sequence: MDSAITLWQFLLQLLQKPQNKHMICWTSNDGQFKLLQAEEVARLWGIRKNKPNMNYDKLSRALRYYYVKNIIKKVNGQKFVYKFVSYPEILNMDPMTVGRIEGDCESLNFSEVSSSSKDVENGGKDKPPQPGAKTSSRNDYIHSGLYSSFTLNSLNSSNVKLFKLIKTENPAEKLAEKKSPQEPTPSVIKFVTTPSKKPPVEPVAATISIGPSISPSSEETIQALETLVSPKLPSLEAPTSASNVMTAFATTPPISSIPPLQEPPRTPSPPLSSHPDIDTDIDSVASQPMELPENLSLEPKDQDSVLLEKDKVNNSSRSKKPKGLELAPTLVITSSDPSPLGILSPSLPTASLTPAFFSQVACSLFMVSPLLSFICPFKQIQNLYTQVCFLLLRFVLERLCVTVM
The essentials:
as §1

In assay [9] the target is T6, ELF3 (Homo sapiens, UniProt P78545 1-371).
T6 sequence: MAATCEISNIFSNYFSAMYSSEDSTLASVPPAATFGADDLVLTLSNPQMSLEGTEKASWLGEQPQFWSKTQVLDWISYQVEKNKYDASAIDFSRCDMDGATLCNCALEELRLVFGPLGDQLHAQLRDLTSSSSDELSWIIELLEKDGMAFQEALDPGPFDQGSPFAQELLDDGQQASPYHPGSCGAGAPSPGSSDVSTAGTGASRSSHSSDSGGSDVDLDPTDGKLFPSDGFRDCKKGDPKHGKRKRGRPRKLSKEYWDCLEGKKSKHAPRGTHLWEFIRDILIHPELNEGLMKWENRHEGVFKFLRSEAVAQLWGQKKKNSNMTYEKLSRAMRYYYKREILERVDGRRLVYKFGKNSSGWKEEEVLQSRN
The procedure, abridged: as §1

The target of assay [10] is ETV1 (Homo sapiens, UniProt P50549 1-477). The essentials: as §1
Assay [11] deals with T7, ERF (Homo sapiens, UniProt P50548 1-548).
T7 sequence: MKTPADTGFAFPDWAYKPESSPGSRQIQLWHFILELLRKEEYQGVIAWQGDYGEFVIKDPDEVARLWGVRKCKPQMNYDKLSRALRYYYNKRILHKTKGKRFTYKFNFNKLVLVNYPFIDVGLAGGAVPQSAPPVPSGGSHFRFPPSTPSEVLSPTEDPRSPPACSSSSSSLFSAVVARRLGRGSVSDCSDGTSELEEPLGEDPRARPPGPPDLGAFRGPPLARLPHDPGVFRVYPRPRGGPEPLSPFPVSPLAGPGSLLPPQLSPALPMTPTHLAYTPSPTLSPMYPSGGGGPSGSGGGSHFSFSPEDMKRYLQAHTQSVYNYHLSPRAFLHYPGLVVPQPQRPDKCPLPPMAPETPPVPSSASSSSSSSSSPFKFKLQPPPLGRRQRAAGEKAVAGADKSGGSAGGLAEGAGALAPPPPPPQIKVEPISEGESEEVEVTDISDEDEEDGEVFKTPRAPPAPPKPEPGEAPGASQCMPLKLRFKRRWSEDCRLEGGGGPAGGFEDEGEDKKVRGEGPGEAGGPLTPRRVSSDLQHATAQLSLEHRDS
The procedure, abridged: as §1

In assay [12] the target is T8, ETV3L (Homo sapiens, UniProt Q6ZN32 1-361).
T8 sequence: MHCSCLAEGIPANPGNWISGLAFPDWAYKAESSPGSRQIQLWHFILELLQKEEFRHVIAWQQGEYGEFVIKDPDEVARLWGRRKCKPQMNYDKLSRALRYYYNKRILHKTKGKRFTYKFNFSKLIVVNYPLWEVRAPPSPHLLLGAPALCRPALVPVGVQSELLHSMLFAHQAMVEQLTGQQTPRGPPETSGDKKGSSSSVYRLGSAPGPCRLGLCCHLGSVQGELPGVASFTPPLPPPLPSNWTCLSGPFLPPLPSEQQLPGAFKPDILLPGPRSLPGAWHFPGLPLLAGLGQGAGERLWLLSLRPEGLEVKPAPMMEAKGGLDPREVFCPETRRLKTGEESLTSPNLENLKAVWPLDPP
The procedure, abridged:
as §1

Assay [13] addresses T9, ETV7 (Homo sapiens, UniProt Q9Y603 1-341).
T9 sequence: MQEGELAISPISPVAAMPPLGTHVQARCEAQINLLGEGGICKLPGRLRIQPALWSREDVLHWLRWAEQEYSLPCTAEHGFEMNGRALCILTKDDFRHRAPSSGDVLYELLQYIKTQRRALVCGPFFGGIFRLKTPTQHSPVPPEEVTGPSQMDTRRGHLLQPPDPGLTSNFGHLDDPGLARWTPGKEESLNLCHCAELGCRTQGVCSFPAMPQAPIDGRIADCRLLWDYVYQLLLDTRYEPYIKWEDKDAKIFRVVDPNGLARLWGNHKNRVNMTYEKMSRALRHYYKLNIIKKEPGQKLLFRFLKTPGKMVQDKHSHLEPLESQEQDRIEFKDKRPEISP
The essentials: as §1

Assay [14] deals with ETV6 (Homo sapiens, UniProt P41212 1-452). The essentials:
as §1

ETV5, sequence (P41161 whole entry): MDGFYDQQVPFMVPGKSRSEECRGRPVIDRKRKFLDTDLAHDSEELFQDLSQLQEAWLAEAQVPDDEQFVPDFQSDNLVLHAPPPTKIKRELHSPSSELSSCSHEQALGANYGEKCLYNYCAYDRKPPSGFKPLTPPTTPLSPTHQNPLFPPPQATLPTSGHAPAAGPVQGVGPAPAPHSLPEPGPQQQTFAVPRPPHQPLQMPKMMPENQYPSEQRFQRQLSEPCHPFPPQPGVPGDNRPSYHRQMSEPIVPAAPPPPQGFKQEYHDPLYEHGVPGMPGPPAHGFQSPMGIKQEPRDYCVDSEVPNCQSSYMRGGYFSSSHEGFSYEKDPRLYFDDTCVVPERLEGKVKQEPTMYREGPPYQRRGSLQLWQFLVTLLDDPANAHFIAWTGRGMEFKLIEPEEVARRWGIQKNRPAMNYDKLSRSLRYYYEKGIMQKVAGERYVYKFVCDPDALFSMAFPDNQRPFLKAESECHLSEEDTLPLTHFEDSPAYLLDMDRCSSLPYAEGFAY
ETV6, sequence (P41212 whole entry): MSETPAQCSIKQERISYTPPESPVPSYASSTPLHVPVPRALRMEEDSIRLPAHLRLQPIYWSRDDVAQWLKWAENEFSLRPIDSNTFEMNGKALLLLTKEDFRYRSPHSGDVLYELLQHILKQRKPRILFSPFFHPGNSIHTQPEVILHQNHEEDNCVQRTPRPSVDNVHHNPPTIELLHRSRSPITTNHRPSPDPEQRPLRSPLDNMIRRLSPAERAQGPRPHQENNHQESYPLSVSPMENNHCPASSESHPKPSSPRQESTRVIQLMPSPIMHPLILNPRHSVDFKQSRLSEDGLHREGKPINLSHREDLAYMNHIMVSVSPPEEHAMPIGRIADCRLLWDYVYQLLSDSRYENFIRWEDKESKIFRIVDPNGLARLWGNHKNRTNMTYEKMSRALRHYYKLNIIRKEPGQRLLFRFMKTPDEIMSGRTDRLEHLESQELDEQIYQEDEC
ETV1, sequence (P50549 whole entry): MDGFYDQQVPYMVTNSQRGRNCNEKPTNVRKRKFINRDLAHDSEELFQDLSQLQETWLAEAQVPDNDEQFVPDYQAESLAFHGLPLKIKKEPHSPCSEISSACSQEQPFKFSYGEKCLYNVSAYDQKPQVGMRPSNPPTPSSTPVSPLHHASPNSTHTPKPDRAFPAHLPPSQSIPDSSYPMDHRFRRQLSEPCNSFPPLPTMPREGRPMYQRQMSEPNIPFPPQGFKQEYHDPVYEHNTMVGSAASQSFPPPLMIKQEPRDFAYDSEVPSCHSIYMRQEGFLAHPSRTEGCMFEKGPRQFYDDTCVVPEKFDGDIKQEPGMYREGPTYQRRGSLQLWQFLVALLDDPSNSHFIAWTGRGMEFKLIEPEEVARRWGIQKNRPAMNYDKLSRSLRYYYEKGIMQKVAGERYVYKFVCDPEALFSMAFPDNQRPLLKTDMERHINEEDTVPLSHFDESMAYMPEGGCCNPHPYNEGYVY
ELF1, sequence (P32519 whole entry): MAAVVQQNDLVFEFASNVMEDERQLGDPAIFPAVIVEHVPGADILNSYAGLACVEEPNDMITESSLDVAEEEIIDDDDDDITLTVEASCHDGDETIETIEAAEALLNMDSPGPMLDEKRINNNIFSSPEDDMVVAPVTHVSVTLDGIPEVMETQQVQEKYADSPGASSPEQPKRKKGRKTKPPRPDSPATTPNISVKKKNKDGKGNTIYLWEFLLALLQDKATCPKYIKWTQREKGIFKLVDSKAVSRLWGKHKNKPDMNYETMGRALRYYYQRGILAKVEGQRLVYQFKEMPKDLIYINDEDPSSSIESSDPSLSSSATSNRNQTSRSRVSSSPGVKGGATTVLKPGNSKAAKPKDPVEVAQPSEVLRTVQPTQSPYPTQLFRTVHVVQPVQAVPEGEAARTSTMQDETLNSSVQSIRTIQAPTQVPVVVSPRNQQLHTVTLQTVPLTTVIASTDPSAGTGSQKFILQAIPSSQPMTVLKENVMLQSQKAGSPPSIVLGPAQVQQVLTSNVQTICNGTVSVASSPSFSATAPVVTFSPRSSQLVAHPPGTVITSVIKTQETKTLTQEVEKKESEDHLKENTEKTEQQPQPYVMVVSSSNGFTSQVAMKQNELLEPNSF
SPIB, sequence (Q01892 whole entry): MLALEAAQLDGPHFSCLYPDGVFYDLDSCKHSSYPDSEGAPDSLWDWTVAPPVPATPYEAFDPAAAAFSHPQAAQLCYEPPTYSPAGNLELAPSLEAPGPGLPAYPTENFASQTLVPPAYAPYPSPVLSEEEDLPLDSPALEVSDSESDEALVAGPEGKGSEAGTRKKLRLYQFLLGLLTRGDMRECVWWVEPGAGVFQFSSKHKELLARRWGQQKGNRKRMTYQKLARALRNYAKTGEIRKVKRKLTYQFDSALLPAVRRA

Consider CGAATC, for which the binding signal in assay [1] was 1.01 fold enrichment (6-mer frequency, TF over GST control); in [2], 1.14 fold enrichment (6-mer frequency, TF over GST control); in [3] it was 1.05 fold enrichment (6-mer frequency, TF over GST control); in assay [4] it was 1 fold enrichment (6-mer frequency, TF over GST control); in assay [5] it was 1.06 fold enrichment (6-mer frequency, TF over GST control); in assay [6], 1.13 fold enrichment (6-mer frequency, TF over GST control). The binding signal in [7] was 1.07 fold enrichment (6-mer frequency, TF over GST control); in [8], 1.09 fold enrichment (6-mer frequency, TF over GST control); in assay [9], 1.11 fold enrichment (6-mer frequency, TF over GST control); in assay [10] it was 1.02 fold enrichment (6-mer frequency, TF over GST control); in assay [11], 1.15 fold enrichment (6-mer frequency, TF over GST control); in assay [12], 1 fold enrichment (6-mer frequency, TF over GST control). Besides, the binding signal in assay [13] was 1.02 fold enrichment (6-mer frequency, TF over GST control); in assay [14], 1.01 fold enrichment (6-mer frequency, TF over GST control).

(Values after article PMC7862700, “An all-to-all approach to the identification of sequence-specific readers for epigenetic DNA modifications on cytosine”.)
